Records with an inconclusive call do not appear. The source made the active and inactive calls. Calls follow the shape of the dose curve; as a rule, active = well fitted cell-killing curve with a large enough effect; inconclusive = small, poorly fitted or top-dose-only effect; inactive = flat fitted curve, though single readings scatter.
Legend:
[1] = Cell Viability - LYMP2-013 (AID 970); also: nearly all actives have a fitted effect of over 55% in size; also: potency is read from the fitted curve at half-maximal effect
Summary of the method: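 Cytotoxicity is scored as a concentration-dependent drop in intracellular ATP in human lymphoblastoid cells after 24 hr compound exposure at 37 C. ATP is quantified by luciferase luminescence, and AC50 values come from Hill-equation modeling.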

[2] = Cell Viability - LYMP2-015 (AID 971); also: nearly all actives have a fitted effect of over 55% in size
Summary of the method: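 Cells are seeded at 2500 per well and incubated 5 hr at 37 C. Compounds are added across a concentration series for 24 hr at 37 C. CellTiter-Glo is added, and luminescence is read after 30 min at room temperature.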

[3] = Cell Viability - LYMP2-017 (AID 972); also: nearly all actives have a fitted effect of over 55% in size; also: potency is read from the fitted curve at half-maximal effect
Summary of the method: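 Cytotoxicity is scored as a concentration-dependent drop in cellular ATP in a human lymphoblastoid line after 24 hr treatment at 37 C. Values are AC50s from Hill-equation modelling.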

[4] = Cell Viability - LYMP2-019 (AID 973); also: nearly all actives have a fitted effect of over 55% in size
Summary of the method: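 Cytotoxicity is scored as a concentration-dependent drop in cellular ATP after cells (2500/well) receive compound for 24 hr at 37 C. Tetraoctylammonium bromide serves as positive control.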

[5] = Cell Viability - LYMP2-021 (AID 974); also: potency is read from the fitted curve at half-maximal effect
Summary of the method: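 Loss of cellular ATP, measured with a luciferase-based CellTiter-Glo readout, serves as the toxicity signal in human lymphoblastoid cells treated for 24 hours at 37 C. Potency is reported as AC50 from a standard Hill model.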

[6] = Cell Viability - LYMP2-023 (AID 975); also: nearly all actives have a fitted effect of over 55% in size; also: potency is read from the fitted curve at half-maximal effect
Summary of the method: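 Steps: seed 2500 human lymphoblastoid cells per well, incubate 5 hr at 37 C, add compound for 24 hr at 37 C, add CellTiter-Glo, hold 30 min at room temperature, read luminescence. AC50 derived by Hill modelling.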

[7] = Cell Viability - LYMP2-025 (AID 976); also: series mostly up to about 92 µM
Summary of the method: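 Acute cytotoxicity is scored as a concentration-dependent fall in intracellular ATP, measured by luciferase luminescence, in human lymphoblastoid LYMP2-025 cells exposed to compound for 24 hours at 37 C. AC50 values come from standard Hill fits.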

[8] = Cell Viability - LYMP2-002 (AID 977);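 also: series mostly up to about 92 µM; compound exposure lasted 24 h at 37 °C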
Summary of the method: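 Human lymphoblastoid cells (2500/well) in complete medium were preincubated 5 hr at 37 C, then exposed to compounds for 24 hr at 37 C. Intracellular ATP was read by CellTiter-Glo luminescence; AC50 came from Hill-equation concentration-response fits.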

[9] = Cell Viability - LYMP2-006 (AID 978); also: series mostly up to about 92 µM; nearly all actives have a fitted effect of over 60% in size
Summary of the method: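 Human lymphoblastoid cells (LYMP2-006), 2500/well in complete medium, were treated with compound for 24 hr at 37 C. Cellular ATP was read by CellTiter-Glo luminescence after 30 min, and AC50 values came from Hill-equation fits of concentration-response data.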

[10] = Cell Viability - LYMP2-007 (AID 979);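 also: cells exposed to compound for 24 h before reading; nearly all actives have a fitted effect of over 60% in size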; also: potency is read from the fitted curve at half-maximal effect
Summary of the method: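 Cells are seeded at 2500 per well and rested 5 hr. Compounds are then added over a concentration series for 24 hr at 37 C. CellTiter-Glo is added for 30 min at room temperature before luminescence reading.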

Measured: Potency

Oc1cccc(O)c1
inactive: [1] | [2] | [3] | [4] | [5] | [6] | [7] | [8] | [9] | [10]

Cc1c(O)cccc1C(=O)N[C@@H](CSc1ccccc1)[C@H](O)CN1C[C@H]2CCCC[C@H]2C[C@H]1C(=O)NC(C)(C)C
active: [1] 50.1 µM | [3] 50.1 µM | [5] 50.1 µM | [6] 50.1 µM | [10] 50.1 µM

CCCCOC(=O)c1ccc(O)cc1
inactive: [1] | [2] | [3] | [4] | [5] | [6] | [7] | [8] | [9] | [10]

Nc1ccc(S(=O)(=O)Nc2nccs2)cc1
inactive: [1] | [2] | [3] | [5] | [6] | [7] | [8] | [9] | [10]

NC(=O)N/N=C/c1ccc([N+](=O)[O-])o1
inactive: [1] | [5] | [10]

C[C@]12C[C@H](O)[C@H]3[C@@H](CCC4=CC(=O)CC[C@@]43C)[C@@H]1CC[C@@H]2C(=O)CO
inactive: [1] | [2] | [3] | [4] | [5] | [6] | [7] | [8] | [9] | [10]

CC1(C)[C@@H]2CC[C@@]1(C)C(=O)C2
inactive: [1] | [2] | [3] | [4] | [5] | [6] | [7] | [8] | [9] | [10]

NCCNCCNCCNCCN
inactive: [1] | [2] | [3] | [4] | [5] | [6] | [7] | [8] | [9] | [10]

Cc1cc2nc3c(=O)[nH]c(=O)nc-3n(C[C@H](O)[C@H](O)[C@H](O)CO)c2cc1C
inactive: [1] | [2] | [3] | [4] | [5] | [6] | [7] | [8] | [9] | [10]

Cc1cc(CC(=O)O)n(C)c1C(=O)c1ccc(Cl)cc1
inactive: [1] | [2] | [3] | [4] | [5] | [6] | [7] | [8] | [9] | [10]

COC(=O)C1=C(C)NC(C)=C(C(=O)OC)C1c1ccccc1[N+](=O)[O-]
inactive: [7]

CN(C)CCC=C1c2ccccc2CCc2ccccc21
inactive: [7]

NCCNCCNCCN
inactive: [1] | [2] | [3] | [4] | [5] | [6] | [7] | [8] | [10]

O=C1O[C@H]([C@@H](O)CO)C(O)=C1O
inactive: [1] | [2] | [4] | [5] | [6] | [7] | [8] | [9] | [10]

[Cl][In]([Cl])[Cl]
inactive: [1] | [2] | [3] | [4] | [5] | [6] | [7] | [8] | [9] | [10]

CCCCCCCCCCCCOS(=O)(=O)O
inactive: [1] | [2] | [3] | [4] | [5] | [6] | [7] | [8] | [9] | [10]

NC(=O)c1ncn([C@@H]2O[C@H](CO)[C@@H](O)[C@H]2O)n1
inactive: [1] | [2] | [3] | [5] | [6] | [7] | [8] | [10]

O=C1c2c(O)cccc2Cc2cccc(O)c21
inactive: [1] | [2] | [3] | [4] | [5] | [6] | [7] | [8] | [9] | [10]

COc1ccccc1O
inactive: [1] | [2] | [3] | [4] | [5] | [6] | [7] | [8] | [9] | [10]

CC12CCC(CC1)C(C)(C)O2
inactive: [1] | [2] | [3] | [4] | [5] | [6] | [8] | [9] | [10]

From PubChem BioAssay (NCATS)
